Holding throughout (experiment): DAPPL (digital affinity profiling via proximity ligation, sequencing); 10 mM Tris-HCl pH 7.5, 50 mM NaCl, 1 mM DTT, 4% glycerol, room temperature, 30 min; GST-TFs on glutathione beads, 16-mer random dsDNA library, 0.1% formaldehyde crosslink after washing; high values mean tight binding
One assay has as its target T1, FLI1 (Homo sapiens, UniProt Q01543 1-452).
T1 sequence: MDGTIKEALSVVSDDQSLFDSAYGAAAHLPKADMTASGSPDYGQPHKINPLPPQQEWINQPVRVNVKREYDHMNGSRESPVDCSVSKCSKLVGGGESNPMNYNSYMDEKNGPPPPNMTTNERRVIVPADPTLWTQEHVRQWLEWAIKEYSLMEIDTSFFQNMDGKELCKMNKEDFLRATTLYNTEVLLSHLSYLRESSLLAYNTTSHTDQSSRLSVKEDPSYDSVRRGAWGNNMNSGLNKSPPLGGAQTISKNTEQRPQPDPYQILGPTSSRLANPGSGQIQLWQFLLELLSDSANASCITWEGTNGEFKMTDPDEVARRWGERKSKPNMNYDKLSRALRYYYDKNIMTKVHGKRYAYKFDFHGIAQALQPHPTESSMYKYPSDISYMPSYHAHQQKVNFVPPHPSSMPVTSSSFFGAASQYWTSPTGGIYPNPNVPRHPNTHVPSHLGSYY
The note with it: protein: recombinant; tags: N-terminal GST; dsDNA, one strand shown. An outline of the steps: (§1)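 Sequencing on an Illumina NextSeq500 followed washing, crosslinking with 0.1% formaldehyde, proximity ligation (BsaI/T4 ligase, 1 h, 37 °C) and PCR amplification of pools that had been incubated for 30 min at room temperature with 200 nmole of a random double-stranded 16-mer DNA library in Tris/NaCl/DTT/glycerol buffer. Each pool held DNA-barcoded human transcription factors, expressed in yeast as GST fusions and captured on glutathione beads, plus a tag-only sample. Binding signal is a hexamer's read frequency for a factor divided by its frequency in the tag-only sample.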

Another assay has as its target T2, ELK1 (Homo sapiens, UniProt P19419 1-428).
T2 sequence: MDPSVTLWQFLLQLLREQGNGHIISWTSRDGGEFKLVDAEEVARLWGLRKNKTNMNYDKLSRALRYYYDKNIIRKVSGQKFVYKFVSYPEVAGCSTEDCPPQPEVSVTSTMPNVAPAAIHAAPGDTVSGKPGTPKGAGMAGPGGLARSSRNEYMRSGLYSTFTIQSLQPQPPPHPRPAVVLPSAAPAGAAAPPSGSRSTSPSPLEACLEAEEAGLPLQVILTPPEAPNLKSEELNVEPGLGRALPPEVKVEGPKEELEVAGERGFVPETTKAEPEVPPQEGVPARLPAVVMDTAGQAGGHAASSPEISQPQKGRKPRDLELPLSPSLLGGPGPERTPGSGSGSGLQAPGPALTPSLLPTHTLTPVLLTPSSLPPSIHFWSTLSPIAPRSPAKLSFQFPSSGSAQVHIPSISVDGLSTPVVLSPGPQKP
The conditions noted are these: protein: recombinant; tags: N-terminal GST; dsDNA, one strand shown. An outline of the steps:
as §1

A further assay deals with T3, GABPA (Homo sapiens, UniProt Q06546 1-454).
T3 sequence: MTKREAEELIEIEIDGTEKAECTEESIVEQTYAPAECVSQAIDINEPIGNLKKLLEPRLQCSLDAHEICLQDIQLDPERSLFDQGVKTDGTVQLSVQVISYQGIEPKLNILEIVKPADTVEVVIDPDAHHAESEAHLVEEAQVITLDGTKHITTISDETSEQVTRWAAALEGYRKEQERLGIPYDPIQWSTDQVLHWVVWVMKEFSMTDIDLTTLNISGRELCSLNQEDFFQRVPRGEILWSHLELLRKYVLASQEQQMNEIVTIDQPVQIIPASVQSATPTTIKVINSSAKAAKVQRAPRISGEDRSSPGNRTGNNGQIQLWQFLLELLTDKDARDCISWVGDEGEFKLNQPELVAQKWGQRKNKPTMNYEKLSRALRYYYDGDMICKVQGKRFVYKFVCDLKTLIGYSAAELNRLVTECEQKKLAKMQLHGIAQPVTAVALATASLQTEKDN
The note with it: protein: recombinant; tags: N-terminal GST; dsDNA, one strand shown. The method, boiled down: as §1

For the next assay, the target named is T4, ERG (Homo sapiens, UniProt P11308 1-479).
T4 sequence: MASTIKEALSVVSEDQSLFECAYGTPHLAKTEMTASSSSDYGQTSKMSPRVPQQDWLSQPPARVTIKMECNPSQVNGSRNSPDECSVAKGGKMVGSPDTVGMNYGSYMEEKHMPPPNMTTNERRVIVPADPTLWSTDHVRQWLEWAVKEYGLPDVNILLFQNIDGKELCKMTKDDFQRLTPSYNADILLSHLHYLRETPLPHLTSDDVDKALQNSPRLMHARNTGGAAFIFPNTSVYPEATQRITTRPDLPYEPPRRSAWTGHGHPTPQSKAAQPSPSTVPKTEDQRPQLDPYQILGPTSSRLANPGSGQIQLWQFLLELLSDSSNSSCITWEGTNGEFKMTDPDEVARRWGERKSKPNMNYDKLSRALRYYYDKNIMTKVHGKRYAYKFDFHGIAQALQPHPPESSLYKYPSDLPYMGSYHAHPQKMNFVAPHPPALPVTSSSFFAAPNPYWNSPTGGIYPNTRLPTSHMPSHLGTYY
The conditions noted are these: protein: recombinant; tags: N-terminal GST; dsDNA, one strand shown. An outline of the steps: as §1

The target in another assay is ELF1 (Homo sapiens, UniProt P32519 1-619). The note with it: protein: recombinant; tags: N-terminal GST; dsDNA, one strand shown. An outline of the steps:
as §1

The target in another assay is T5, EHF (Homo sapiens, UniProt Q9NZC4 1-300).
T5 sequence: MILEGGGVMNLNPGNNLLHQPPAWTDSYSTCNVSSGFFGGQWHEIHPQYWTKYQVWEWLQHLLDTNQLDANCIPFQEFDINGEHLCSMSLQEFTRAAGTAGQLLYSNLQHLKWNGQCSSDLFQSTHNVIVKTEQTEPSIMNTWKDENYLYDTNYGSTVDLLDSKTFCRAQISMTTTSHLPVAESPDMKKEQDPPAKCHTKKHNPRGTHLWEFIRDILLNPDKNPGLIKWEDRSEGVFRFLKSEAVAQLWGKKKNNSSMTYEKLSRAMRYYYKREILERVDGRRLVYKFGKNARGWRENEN
The note with it: protein: recombinant; tags: N-terminal GST; dsDNA, one strand shown. An outline of the steps: as §1

The target in another assay is SPI1 (Homo sapiens, UniProt P17947 1-270). The conditions noted are these: protein: recombinant; tags: N-terminal GST; dsDNA, one strand shown. An outline of the steps:
as §1

Another assay has as its target SPIB (Homo sapiens, UniProt Q01892 1-262). The conditions noted are these: protein: recombinant; tags: N-terminal GST; dsDNA, one strand shown. The method, boiled down:
as §1

A further assay has as its target T6, ELK3 (Homo sapiens, UniProt P41970 1-407).
T6 sequence: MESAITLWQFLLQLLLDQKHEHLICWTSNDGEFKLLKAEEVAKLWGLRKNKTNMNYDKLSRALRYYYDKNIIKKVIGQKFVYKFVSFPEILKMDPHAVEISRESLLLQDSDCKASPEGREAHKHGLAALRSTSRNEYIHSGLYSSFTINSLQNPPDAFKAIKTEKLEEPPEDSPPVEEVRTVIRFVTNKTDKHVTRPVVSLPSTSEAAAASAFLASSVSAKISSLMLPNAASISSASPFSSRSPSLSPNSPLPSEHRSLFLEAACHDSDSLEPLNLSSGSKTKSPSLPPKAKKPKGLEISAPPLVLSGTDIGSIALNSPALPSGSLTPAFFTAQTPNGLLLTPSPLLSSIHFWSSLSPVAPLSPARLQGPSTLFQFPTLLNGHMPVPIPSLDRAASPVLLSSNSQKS
The note with it: protein: recombinant; tags: N-terminal GST; dsDNA, one strand shown. The method, boiled down:
as §1

The target of a further assay is T7, FEV (Homo sapiens, UniProt Q99581 1-238).
T7 sequence: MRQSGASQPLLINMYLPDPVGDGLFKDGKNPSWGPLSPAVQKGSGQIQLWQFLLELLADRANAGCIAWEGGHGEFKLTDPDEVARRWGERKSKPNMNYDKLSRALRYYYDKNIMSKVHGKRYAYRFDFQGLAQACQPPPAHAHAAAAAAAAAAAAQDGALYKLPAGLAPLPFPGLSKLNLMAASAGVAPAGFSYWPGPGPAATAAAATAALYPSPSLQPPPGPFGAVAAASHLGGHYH
The conditions noted are these: protein: recombinant; tags: N-terminal GST; dsDNA, one strand shown. An outline of the steps: as §1

Another assay concerns the target ETV5 (Homo sapiens, UniProt P41161 1-510). The conditions noted are these: protein: recombinant; tags: N-terminal GST; dsDNA, one strand shown. The method, boiled down:
as §1

For a further assay, the target named is HSF1 (Homo sapiens, UniProt Q00613 1-529). The conditions noted are these: protein: recombinant; tags: N-terminal GST; chain copies: 3; dsDNA, one strand shown. An outline of the steps:
as §1

Another assay has as its target T8, SPIC (Homo sapiens, UniProt Q8N5J4 1-248).
T8 sequence: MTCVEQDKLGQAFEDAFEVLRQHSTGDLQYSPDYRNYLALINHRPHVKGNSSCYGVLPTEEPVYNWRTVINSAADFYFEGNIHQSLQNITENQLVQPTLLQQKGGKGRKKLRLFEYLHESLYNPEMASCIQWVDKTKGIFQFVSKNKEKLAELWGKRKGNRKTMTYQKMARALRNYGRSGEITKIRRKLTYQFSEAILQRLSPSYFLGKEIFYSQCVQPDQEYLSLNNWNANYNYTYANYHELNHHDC
The conditions noted are these: protein: recombinant; tags: N-terminal GST; dsDNA, one strand shown. The method, boiled down:
as §1

A further assay concerns the target ELF4 (Homo sapiens, UniProt Q99607 1-663). The conditions noted are these: protein: recombinant; tags: N-terminal GST; dsDNA, one strand shown. An outline of the steps:
as §1

The target of a further assay is T9, ELK4 (Homo sapiens, UniProt P28324-2 1-405).
T9 sequence: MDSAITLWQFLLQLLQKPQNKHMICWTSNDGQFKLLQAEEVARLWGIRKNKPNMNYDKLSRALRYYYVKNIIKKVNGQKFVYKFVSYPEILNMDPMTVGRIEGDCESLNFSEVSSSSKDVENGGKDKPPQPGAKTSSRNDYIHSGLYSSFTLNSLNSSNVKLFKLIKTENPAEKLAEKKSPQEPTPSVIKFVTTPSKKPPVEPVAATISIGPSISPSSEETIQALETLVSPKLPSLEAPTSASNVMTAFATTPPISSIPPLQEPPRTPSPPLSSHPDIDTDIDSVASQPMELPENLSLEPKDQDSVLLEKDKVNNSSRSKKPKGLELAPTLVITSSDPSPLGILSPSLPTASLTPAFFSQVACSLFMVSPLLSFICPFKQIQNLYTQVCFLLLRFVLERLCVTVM
The note with it: protein: recombinant; tags: N-terminal GST; dsDNA, one strand shown. The method, boiled down: as §1

In another assay the target is T10, ETV2 (Homo sapiens, UniProt O00321 1-342).
T10 sequence: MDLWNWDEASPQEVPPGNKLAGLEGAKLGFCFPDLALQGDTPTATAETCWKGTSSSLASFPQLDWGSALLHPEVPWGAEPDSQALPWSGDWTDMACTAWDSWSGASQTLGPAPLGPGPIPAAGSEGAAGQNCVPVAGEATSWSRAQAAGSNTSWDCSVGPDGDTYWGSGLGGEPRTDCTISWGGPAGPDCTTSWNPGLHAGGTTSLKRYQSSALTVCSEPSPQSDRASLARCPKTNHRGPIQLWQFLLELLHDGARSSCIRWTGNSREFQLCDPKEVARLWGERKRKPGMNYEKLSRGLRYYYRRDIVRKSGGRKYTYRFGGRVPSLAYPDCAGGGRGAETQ
The conditions noted are these: protein: recombinant; tags: N-terminal GST; dsDNA, one strand shown. An outline of the steps:
as §1

The next assay addresses T11, ELF3 (Homo sapiens, UniProt P78545 1-371).
T11 sequence: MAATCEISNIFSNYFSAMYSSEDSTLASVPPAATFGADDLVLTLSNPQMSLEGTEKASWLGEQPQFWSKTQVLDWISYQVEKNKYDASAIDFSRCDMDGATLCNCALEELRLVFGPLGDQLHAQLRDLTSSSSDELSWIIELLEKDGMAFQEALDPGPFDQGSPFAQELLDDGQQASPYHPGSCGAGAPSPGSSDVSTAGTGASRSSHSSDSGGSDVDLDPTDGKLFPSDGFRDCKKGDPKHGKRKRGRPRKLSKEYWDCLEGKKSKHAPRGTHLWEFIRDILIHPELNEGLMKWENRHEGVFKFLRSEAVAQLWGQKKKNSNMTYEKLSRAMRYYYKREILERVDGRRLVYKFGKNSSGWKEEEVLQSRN
The note with it: protein: recombinant; tags: N-terminal GST; dsDNA, one strand shown. An outline of the steps: as §1

A further assay concerns the target ETV1 (Homo sapiens, UniProt P50549 1-477). The conditions noted are these: protein: recombinant; tags: N-terminal GST; dsDNA, one strand shown. The method, boiled down:
as §1

HSF1, sequence (Q00613 whole entry): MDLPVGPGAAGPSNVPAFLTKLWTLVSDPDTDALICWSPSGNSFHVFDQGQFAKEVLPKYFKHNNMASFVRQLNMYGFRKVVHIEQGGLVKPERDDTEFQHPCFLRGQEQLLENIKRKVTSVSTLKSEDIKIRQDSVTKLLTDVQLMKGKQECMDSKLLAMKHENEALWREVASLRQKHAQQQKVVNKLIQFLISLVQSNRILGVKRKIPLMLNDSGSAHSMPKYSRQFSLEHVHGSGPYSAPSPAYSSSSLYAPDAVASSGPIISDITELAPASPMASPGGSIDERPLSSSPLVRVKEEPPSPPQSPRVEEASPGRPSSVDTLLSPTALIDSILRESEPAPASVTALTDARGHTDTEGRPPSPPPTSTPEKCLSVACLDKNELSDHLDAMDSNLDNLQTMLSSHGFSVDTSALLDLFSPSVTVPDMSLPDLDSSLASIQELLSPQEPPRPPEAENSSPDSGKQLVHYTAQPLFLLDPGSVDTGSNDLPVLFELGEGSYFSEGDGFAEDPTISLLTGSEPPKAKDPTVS
ELF4, sequence (Q99607 whole entry): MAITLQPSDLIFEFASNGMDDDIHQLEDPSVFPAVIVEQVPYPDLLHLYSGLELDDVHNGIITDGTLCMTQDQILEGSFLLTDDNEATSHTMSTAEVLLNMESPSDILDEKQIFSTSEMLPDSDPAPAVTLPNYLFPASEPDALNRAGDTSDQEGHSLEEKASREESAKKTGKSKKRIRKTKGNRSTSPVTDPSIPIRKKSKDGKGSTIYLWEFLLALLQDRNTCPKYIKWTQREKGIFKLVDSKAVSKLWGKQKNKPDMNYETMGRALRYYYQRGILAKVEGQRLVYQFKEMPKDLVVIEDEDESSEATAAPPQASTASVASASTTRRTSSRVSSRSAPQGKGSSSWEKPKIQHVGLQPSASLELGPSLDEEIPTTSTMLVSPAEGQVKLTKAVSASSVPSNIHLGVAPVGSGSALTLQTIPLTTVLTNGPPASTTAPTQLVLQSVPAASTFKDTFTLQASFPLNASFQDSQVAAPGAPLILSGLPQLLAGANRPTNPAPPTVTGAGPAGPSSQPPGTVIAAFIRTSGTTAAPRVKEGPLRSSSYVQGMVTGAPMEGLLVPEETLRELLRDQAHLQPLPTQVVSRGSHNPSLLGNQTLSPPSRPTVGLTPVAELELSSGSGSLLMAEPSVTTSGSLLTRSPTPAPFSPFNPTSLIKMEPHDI
SPIB, sequence (Q01892 whole entry): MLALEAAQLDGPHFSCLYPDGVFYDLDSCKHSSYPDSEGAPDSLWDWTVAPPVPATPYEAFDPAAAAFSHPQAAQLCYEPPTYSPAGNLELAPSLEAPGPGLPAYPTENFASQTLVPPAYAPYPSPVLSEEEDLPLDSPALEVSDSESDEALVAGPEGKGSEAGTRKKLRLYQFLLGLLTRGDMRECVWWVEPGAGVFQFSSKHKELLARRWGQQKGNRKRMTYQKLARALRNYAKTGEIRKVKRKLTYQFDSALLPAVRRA
ETV1, sequence (P50549 whole entry): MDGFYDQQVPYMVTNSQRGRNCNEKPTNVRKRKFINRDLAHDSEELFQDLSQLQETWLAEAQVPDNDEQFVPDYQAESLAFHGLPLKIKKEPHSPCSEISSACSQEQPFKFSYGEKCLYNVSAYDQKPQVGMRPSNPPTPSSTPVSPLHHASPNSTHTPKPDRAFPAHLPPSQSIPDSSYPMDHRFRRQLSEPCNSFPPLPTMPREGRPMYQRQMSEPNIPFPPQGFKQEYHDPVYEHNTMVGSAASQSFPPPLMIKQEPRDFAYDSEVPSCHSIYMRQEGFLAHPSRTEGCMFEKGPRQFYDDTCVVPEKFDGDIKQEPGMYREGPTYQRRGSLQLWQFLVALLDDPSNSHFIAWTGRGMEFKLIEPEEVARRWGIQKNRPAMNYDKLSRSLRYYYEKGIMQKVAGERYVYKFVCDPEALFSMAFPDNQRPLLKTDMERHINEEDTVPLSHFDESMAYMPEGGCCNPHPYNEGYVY
ETV5, sequence (P41161 whole entry): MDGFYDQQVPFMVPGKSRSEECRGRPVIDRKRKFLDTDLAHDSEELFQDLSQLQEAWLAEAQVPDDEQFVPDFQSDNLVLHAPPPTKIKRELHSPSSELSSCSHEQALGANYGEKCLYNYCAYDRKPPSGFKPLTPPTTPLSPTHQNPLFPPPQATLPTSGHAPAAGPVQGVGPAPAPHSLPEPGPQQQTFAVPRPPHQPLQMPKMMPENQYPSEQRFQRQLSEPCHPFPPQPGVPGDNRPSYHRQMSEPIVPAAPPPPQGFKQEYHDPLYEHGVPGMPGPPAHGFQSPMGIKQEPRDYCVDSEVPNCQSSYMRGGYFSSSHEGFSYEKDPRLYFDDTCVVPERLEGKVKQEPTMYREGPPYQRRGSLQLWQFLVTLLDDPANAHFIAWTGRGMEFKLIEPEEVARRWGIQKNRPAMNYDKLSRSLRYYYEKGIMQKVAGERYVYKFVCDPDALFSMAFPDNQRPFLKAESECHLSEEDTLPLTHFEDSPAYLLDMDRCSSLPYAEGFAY
ELF1, sequence (P32519 whole entry): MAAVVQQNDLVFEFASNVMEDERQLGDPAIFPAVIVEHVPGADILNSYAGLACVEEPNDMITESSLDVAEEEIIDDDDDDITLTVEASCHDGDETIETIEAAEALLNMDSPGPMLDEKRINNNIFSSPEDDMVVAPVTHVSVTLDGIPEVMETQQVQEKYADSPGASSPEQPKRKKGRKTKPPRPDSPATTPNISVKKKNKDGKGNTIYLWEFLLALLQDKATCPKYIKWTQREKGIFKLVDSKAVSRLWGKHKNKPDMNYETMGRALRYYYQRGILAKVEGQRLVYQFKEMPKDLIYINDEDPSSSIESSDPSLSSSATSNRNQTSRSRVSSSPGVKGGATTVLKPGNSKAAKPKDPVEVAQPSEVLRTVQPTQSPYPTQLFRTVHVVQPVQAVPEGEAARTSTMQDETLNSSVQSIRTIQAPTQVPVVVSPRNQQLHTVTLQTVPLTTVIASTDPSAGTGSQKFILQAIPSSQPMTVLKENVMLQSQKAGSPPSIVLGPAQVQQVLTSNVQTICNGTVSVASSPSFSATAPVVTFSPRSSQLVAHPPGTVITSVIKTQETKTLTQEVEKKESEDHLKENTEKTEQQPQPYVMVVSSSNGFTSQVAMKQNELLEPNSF

On to TGTTCA, for which the binding signal with FLI1 is 1.11 fold enrichment (6-mer frequency, TF over GST control); with ELK1, 1.31 fold enrichment (6-mer frequency, TF over GST control); with GABPA it was 1.21 fold enrichment (6-mer frequency, TF over GST control); in the assay with ERG, 1.19 fold enrichment (6-mer frequency, TF over GST control); with ELF1 it was 1.18 fold enrichment (6-mer frequency, TF over GST control); in the assay with EHF, 1.23 fold enrichment (6-mer frequency, TF over GST control). Moreover, the binding signal with SPI1 is 1.3 fold enrichment (6-mer frequency, TF over GST control); with SPIB, 1.17 fold enrichment (6-mer frequency, TF over GST control); with ELK3, 1.37 fold enrichment (6-mer frequency, TF over GST control); in the assay with FEV, 1.19 fold enrichment (6-mer frequency, TF over GST control); in the assay with ETV5, 1.18 fold enrichment (6-mer frequency, TF over GST control); with HSF1, 1.09 fold enrichment (6-mer frequency, TF over GST control). Further, the binding signal in the assay with SPIC was 1.17 fold enrichment (6-mer frequency, TF over GST control); with ELF4 it was 1.21 fold enrichment (6-mer frequency, TF over GST control); in the assay with ELK4, 1.28 fold enrichment (6-mer frequency, TF over GST control); in the assay with ETV2 it was 1.07 fold enrichment (6-mer frequency, TF over GST control); with ELF3, 1.22 fold enrichment (6-mer frequency, TF over GST control); with ETV1, 1.21 fold enrichment (6-mer frequency, TF over GST control).

These data come from publication PMC7862700, “An all-to-all approach to the identification of sequence-specific readers for epigenetic DNA modifications on cytosine”.
